Source: PubChem BioAssay (National Center for Advancing Translational Sciences (NCATS))
This is a sample that favours compounds with a hit; in the whole collection about 7.1% have one here.
LASV entry inh: Lassa virus entry inhibition; Lassa virus pseudotyped entry inhibition, cell-based qHTS; Potency, µM (titrated, usually from 49.2 µM), most hits filed as inhibitors; hit rate 4.1% among 18,000; AID 720533
MARV entry inh: Marburg virus entry inhibition. Marburg virus pseudotype entry/binding inhibition, cell-based. Potency, µM (top dose mostly 49.2 µM), most hits filed as inhibitors. hit rate 6.5% among 18,000
A number is an active result; 0 = inactive; ? = inconclusive; - = no result given; ! = repeats disagree; [ ] = remark or other dose. Calls follow the shape of the full dose curve; tested in HEK293 cells.

SMILES | LASV entry inh | MARV entry inh
COc1ccc([C@@H]2Sc3ccccc3N(CCN(C)C)C(=O)[C@@H]2OC(C)=O)cc1 | 4.47µM | 28.2µM
CCN(CC)C(=O)N[C@H]1C[C@@H]2c3cccc4[nH]cc(c34)C[C@H]2N(C)C1 | 0 | 0
Cc1cc(C)cc(C(=O)OC2C[C@H]3CC[C@@H](C2)N3C)c1 (some centres undefined) | ? | 11.2µM
C[C@]12CC[C@H](O)C[C@H]1CC[C@@H]1[C@@H]2CC[C@]2(C)[C@@H](c3ccc(=O)oc3)C[C@H]3O[C@]132 | 2.8µM | 2.5µM
COc1ccc(COc2cc(-c3cccc(OC)c3)nc3ccc(NC(C)=O)cc23)cc1 | 0 | 0
CC1CC2CCC(O2)C(C)C(=O)OC(C)CC2CCC(O2)C(C)C(=O)OC(C)CC2CCC(O2)C(C)C(=O)OC(C)CC2CCC(O2)C(C)C(=O)O1 (centres undefined) | 1µM | 5µM
CC(C)N=C(N)/N=C(\N)Nc1ccc(Cl)cc1 | 0 | 0
O=S(=O)(O)c1ccc(Nc2ncnc3c2ncn3[C@@H]2O[C@H](CO)[C@@H](O)[C@H]2O)cc1 | 0 | 0
CCOC(=O)CN1C(=O)NC(CCc2ccccc2)C(C(=O)OC)=C1C (centres undefined) | - | 0[8.59 µM]
C[C@@H]1[C@@H](c2ccccc2)Oc2c(Cl)cccc2S(=O)(=O)N1C | 0 | 0
CCCCCCCCCC(=O)O | 0 | 0
COc1cc2c(N3CCN(C(=O)Nc4ccc(OC(C)C)cc4)CC3)ncnc2cc1OCCCN1CCCCC1 | ? | 8.9µM
CCCCCCCCOC(=O)c1ccccc1C(=O)OCCCCCCCC | 0 | 0
O=C(NN=C1C[C@@H](O)[C@H](O)[C@H]2[C@@H]3C(=O)N(Cc4ccc5c(c4)OCO5)C(=O)[C@@H]3CC[C@H]12)OCc1ccccc1 | - | 0[8.59 µM]
O=S1(=O)c2ccc(Br)cc2O[C@H]2CCN1C2 | 0 | 0
CCCCCC(=O)O[C@]1(C(C)=O)CC[C@H]2[C@@H]3CCC4=CC(=O)CC[C@]4(C)[C@H]3CC[C@@]21C | 31.6µM | ?
CN1CCN(c2nc3cc(C(F)(F)F)ccc3n3cccc23)CC1 | 0 | 28.2µM!
C[C@@H]1[C@@H](c2ccccc2)Oc2c(Cl)cccc2S(=O)(=O)N1Cc1cccc(F)c1 | 0 | 0
NS(=O)(=O)c1ccc(N=Nc2c(O)[nH]c3ccc(C(=O)NCCCn4ccnc4)cc23)cc1 | ? | 0
C=C1C(=O)O[C@@H]2C3OC3(C)CC/C=C(\C)CC[C@@H]12 (some centres undefined) | 0 | 0
COC(=O)[C@]1(C)CC[C@@]2(C)CC[C@@]3(C)C4=CC=C5C(=CC(=O)C(O)=C5C)[C@@]4(C)CC[C@@]3(C)C2C1 (some centres undefined) | 5.62µM | 3.55µM
Cc1cc2c(nc1C)CCCN2CC(O)CN1CCN(C)CC1 (centres undefined) | 0[8.59 µM] | 0[8.59 µM]
Cc1ccccc1Nc1oc(-c2ccccc2)nc1-c1ccc(C(F)(F)F)cc1 | ? | 0[8.59 µM]
O=C1OC2(CCCCC2)CC2=C1[C@H]1O[C@](c3ccsc3)(Cc3ccccc31)O2 | 0[8.59 µM] | 0[8.59 µM]
C=CC(=O)Nc1cc2c(Nc3ccc(F)c(Cl)c3)ncnc2cc1OCCCN1CCOCC1 | ? | 7.08µM
SMILES | LASV entry inh | MARV entry inh
CC(C)=CCCC(C)=CCN1C(=O)[C@]2(O[C@H](COc3ccccc3)CC3=CCCC32)c2c(Br)cccc21 (some centres undefined) | 0[8.59 µM] | 0[8.59 µM]
C[C@@H]1O[C@H](O[C@@H]2CC[C@@]3(C=O)[C@H]4CC[C@@]5(C)[C@@H](C6=CC(=O)OC6)CC[C@@]5(O)[C@@H]4CC[C@]3(O)C2)C[C@H](O)[C@@H]1O | 3.5µM | 3.5µM
Cc1cc(-c2ccc(N=Nc3ccc4c(S(=O)(=O)O)cc(S(=O)(=O)O)c(N)c4c3O)c(C)c2)ccc1N=Nc1ccc2c(S(=O)(=O)O)cc(S(=O)(=O)O)c(N)c2c1O | ? | 0
CCOC(=O)C1=CN(CCC=C(C)C)C(=O)NC1c1ccccc1 (centres undefined) | 0[8.59 µM] | 0[8.59 µM]
CC(C)c1c(C(=O)N(C)Cc2cccc3ncccc23)cnn1-c1nccc(-c2ccccc2F)n1 | ? | 0
Nc1nc(-c2nn(Cc3ccccc3F)c3ncccc23)ncc1C1CC1 | 0.89µM | 0.56µM
CCCCCC(=O)N1C[C@@H](n2cc(COC(=O)c3ccccc3)nn2)[C@H](O)C[C@H]1c1ccc(OC)cc1 | 0 | 0
COC(=O)C1=C(C(=O)OC)[C@@H]2N(C)c3ccccc3[C@@]23C[C@@H](C(=O)OC)N(C(=O)NCCBr)C3=N1 | 0[8.59 µM] | ?
COC(=O)C1(O)CC2OC1(C)n1c3ccccc3c3c4c(c5c6ccccc6n2c5c31)C(=O)NC4 (centres undefined) | ? | 4µM
CC(CN(C)C)CN1c2ccccc2S(=O)(=O)c2ccccc21 (centres undefined) | 0 | ?
COc1cccc([C@@H]2[C@@H](C)CC[C@@H]3C(=O)NC[C@H](O)CN32)c1 | 0[8.59 µM] | 0[8.59 µM]
COc1cccc([C@H]2NC(=O)CC=C[C@H](C)[C@@H](c3cccc(OC)c3)NC(=O)CC=C[C@H]2C)c1 | 0[8.59 µM] | ?
CN1CCN2c3ccccc3Cc3ccccc3C2C1 (centres undefined) | ? | 35µM
C=C(Br)CO[C@@H]1C=C[C@@H](c2ccccc2)O[C@@H]1COC | 0[8.59 µM] | 0[8.59 µM]
COc1ccc(-c2[nH]ncc2CN2CCOc3c(cc(-c4cccc(OC)n4)cc3OC)C2)cc1 | 0 | 0
CC=COC(=O)N[C@@H](c1ccccc1)[C@]1(C(=O)OC)CCCC1=O | 0[8.59 µM] | ?
CCc1cc2c(nc1CC)CCN(CCC(C)=NO[C@@H](C)CN1CCCc3nc(C)c(C)cc31)C2 | 0[8.59 µM] | 0[8.59 µM]
CC[C@H](C)[C@@H]1NC(=O)[C@@H]2CSCCS(=O)(=O)N2C1=O | 0 | 0
Clc1ccc2c(c1)C(N1CCNCC1)=Nc1ccccc1O2 | ? | 11.2µM!
COC(=O)[C@@]1(C=C[C@@H](C)[C@H](OC)c2ccccc2Br)[C@@H]2OCCC[C@@H]21 | 0[8.59 µM] | 0[8.59 µM]
COc1ccc(C=C2c3ccccc3C(=O)c3ccccc32)cc1O | ? | 1µM
CCN1C(=NCCCOC(C)C)NC(c2ccccc2)C(C(=O)OC)=C1C (centres undefined) | 0[8.59 µM] | 0[8.59 µM]
O=C(CC(=O)c1ccccc1)c1ccccc1 | 0 | 0
CN(CCO)C(=O)c1cn(C2CCN(Cc3ccc4ccccc4c3)CC2)nn1 | 0 | 0
COC(=O)C1=CO[C@@H](C)[C@H]2CN3CCc4c([nH]c5ccccc45)[C@@H]3C[C@H]12 | 0 | ?
SMILES | LASV entry inh | MARV entry inh
COC[C@@H](OC(C)=O)[C@H]1OCc2ccccc2[C@H]1C=Cc1ccccc1 | 0[8.59 µM] | 0[8.59 µM]
CC1=C(C/C=C(\C)CCC[C@H](C)CCC[C@H](C)CCCC(C)C)C(=O)c2ccccc2C1=O | 0 | 0
COCc1ccc(CN2CCOc3c(O)cc(-c4cc(C)c5ccc(F)cc5n4)cc3C2)o1 | ? | 0
CCCC[C@@H](C=O)NC(=O)[C@H](CC(C)C)NC(=O)[C@H](CC(C)C)NC(C)=O | 10µM | 0.089µM
O=C(O)c1ccc(CCN2CCN(CC=Cc3ccc(Cl)cc3)CC2)cc1 | 0 | 0
COc1ccc2c(c1)OCc1c-2oc2cc(OC)ccc12 | 0 | 0
CN1[C@@H](CC(=O)c2ccccc2)CCC[C@H]1C[C@H](O)c1ccccc1 | ? | 28.2µM
